Activity calls are given as the source filed them. The calls were made as follows: active = hit-call score of the fitted dose curve at least 0.9, where 1 is the maximum; inactive = score below 0.9.
How the values were obtained:
Settings in all cases: mRNA level, 48 h; actives raise or lower the signal
[1] = read-out: Cytochrome P450 (CYP1A1), CYP1A1 (gene 1543); assay: LTEA_HepaRG_CYP1A1: Life Technologies and Expression Analysis (LTEA) Assay for Cytochrome P450 (CYP1A1) using HepaRG (AID 2283454)
In short: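 CYP1A1 transcript levels measured by Fluidigm qRT-PCR against three housekeeping genes, 48 h after chemical dosing of human HepaRG cells (highest concentration 100 uM, half-log steps, 0.5% DMSO vehicle). Gain or loss of signal fitted relative to DMSO.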

[2] = read-out: CFLAR gene, CFLAR (gene 8837); assay: LTEA_HepaRG_CFLAR: Life Technologies and Expression Analysis (LTEA) Assay for CFLAR gene using HepaRG (AID 2283455)
In short: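 Transcript level by qRT-PCR (normalized to ACTB, GAPDH and POLR2A) after 48 h chemical exposure of HepaRG cells, top concentration 100 uM with half-log steps, 0.5% DMSO vehicle, duplicates; fitted bidirectionally against DMSO baseline.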

[3] = read-out: Forkhead box O1 (FOXO1), FOXO1 (gene 2308); assay: LTEA_HepaRG_FOXO1: Life Technologies and Expression Analysis (LTEA) Assay for Forkhead box O1 (FOXO1) using HepaRG (AID 2283456)
In short: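 FOXO1 transcript quantified by qRT-PCR after 48 h chemical exposure (top 100 uM, half-log steps, 0.5% DMSO) of HepaRG cells, housekeeping-normalized (ACTB/GAPDH/POLR2A). Changes fitted in both directions relative to vehicle.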

[4] = read-out: growth arrest and DNA damage 45 (GADD45A), GADD45A (gene 1647); assay: LTEA_HepaRG_GADD45A: Life Technologies and Expression Analysis (LTEA) Assay for growth arrest and DNA damage 45 (GADD45A) using HepaRG (AID 2283458)
In short: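 Transcript induction or loss, quantified by TaqMan qRT-PCR against three housekeeping genes, is the read-out. HepaRG cells received chemicals for 48 h across eight half-log concentrations from 100 uM in 0.5% DMSO; gain and loss fitted relative to DMSO.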

[5] = read-out: Forkhead box O3 (FOXO3), FOXO3 (gene 2309); assay: LTEA_HepaRG_FOXO3: Life Technologies and Expression Analysis (LTEA) Assay for Forkhead box O3 (FOXO3) using HepaRG (AID 2283459)
In short: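 FOXO3 transcript measured by qRT-PCR (normalized to ACTB, GAPDH, POLR2A) after 48 h exposure of HepaRG cells in serum-free induction medium. Duplicates, eight half-log concentrations up to 100 uM, 0.5% DMSO; gain or loss fitted against DMSO.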

[6] = read-out: ABC Transporter (ABCB1), ABCB1 (gene 5243); assay: LTEA_HepaRG_ABCB1: Life Technologies and Expression Analysis (LTEA) Assay for ABC Transporter (ABCB1) using HepaRG (AID 2283460)
In short: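 ABCB1 transcript level measured by TaqMan qRT-PCR against three housekeeping genes after 48 h chemical exposure of differentiated HepaRG cells. Top concentration 100 uM, half-log steps, eight points, 0.5% DMSO vehicle; bidirectional fit relative to DMSO.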

[7] = read-out: growth arrest and DNA damage 45 (GADD45B), GADD45B (gene 4616); assay: LTEA_HepaRG_GADD45B: Life Technologies and Expression Analysis (LTEA) Assay for growth arrest and DNA damage 45 (GADD45B) using HepaRG (AID 2283461)
In short: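 Transcript level quantified by Fluidigm TaqMan qRT-PCR with three housekeeping genes for normalization, analyzed for up- or down-regulation against 0.5% DMSO. HepaRG cultures dosed 48 h at eight half-log concentrations up to 100 uM, duplicates.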

[8] = read-out: ABC Transporter (ABCC3), ABCC3 (gene 8714); assay: LTEA_HepaRG_ABCC3: Life Technologies and Expression Analysis (LTEA) Assay for ABC Transporter (ABCC3) using HepaRG (AID 2283462)
In short: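 Transcript level by TaqMan qRT-PCR, normalised to three housekeeping genes, fitted in both directions relative to vehicle. Chemicals tested in duplicate at eight half-log concentrations up to 100 uM for 48 h on HepaRG cells (0.5% DMSO).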

[9] = read-out: ABC Transporter (ABCB11), ABCB11 (gene 8647); assay: LTEA_HepaRG_ABCB11: Life Technologies and Expression Analysis (LTEA) Assay for ABC Transporter (ABCB11) using HepaRG (AID 2283463)
In short: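 ABCB11 transcript levels quantified by TaqMan qRT-PCR against three housekeeping genes after 48 h chemical exposure of HepaRG cultures. Concentrations up to 100 uM in half-log steps, 0.5% DMSO vehicle; both induction and suppression scored.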

[10] = read-out: ABC Transporter (ABCC2), ABCC2 (gene 1244); assay: LTEA_HepaRG_ABCC2: Life Technologies and Expression Analysis (LTEA) Assay for ABC Transporter (ABCC2) using HepaRG (AID 2283464)
In short: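 Endpoint is ABCC2 transcript level from qRT-PCR, normalized to three housekeeping genes and fitted bidirectionally relative to DMSO. Human HepaRG cells received test chemical for 48 h at up to 100 uM (8 points, half-log steps, 0.5% DMSO), duplicate wells.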

[11] = read-out: Broad substrate specificity ATP-binding cassette transporter ABCG2 (Homo sapiens) (UniProt Q9UNQ0); assay: LTEA_HepaRG_ABCG2: Life Technologies and Expression Analysis (LTEA) Assay for ABC Transporter (ABCG2) using HepaRG (AID 2283465)
In short: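 ABCG2 transcript was quantified by TaqMan qRT-PCR against three housekeeping genes in HepaRG cells. Cells were treated in duplicate for 48 h across an 8-point half-log series up to 100 uM, with 0.5% DMSO vehicle. Gain or loss versus DMSO was fit.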

[12] = read-out: ATP-citrate lyase (ACLY), ACLY (gene 47); assay: LTEA_HepaRG_ACLY: Life Technologies and Expression Analysis (LTEA) Assay for ATP-citrate lyase (ACLY) using HepaRG (AID 2283466)
In short: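 ACLY mRNA quantified by qRT-PCR on Fluidigm arrays against three housekeeping genes, after 48 h chemical treatment of HepaRG cells (top concentration 100 uM, half-log steps, 0.5% DMSO vehicle). Up- or down-regulation fitted relative to DMSO.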

[13] = read-out: Peroxisomal acyl-coenzyme A oxidase 1 (ACOX1) gene, ACOX1 (gene 51); assay: LTEA_HepaRG_ACOX1: Life Technologies and Expression Analysis (LTEA) Assay for Peroxisomal acyl-coenzyme A oxidase 1 (ACOX1) gene using HepaRG (AID 2283467)
In short: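 ACOX1 transcript levels were quantified by TaqMan qRT-PCR against three housekeeping genes after 48 h chemical exposure of differentiated human HepaRG cells. Exposure used eight half-log steps topping at 100 uM, 0.5% DMSO vehicle, in duplicate. Bidirectional curve fits were made relative to DMSO.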

[14] = read-out: Alkaline Phosphatase, Placental (ALPP) gene, ALPP (gene 250); assay: LTEA_HepaRG_ALPP: Life Technologies and Expression Analysis (LTEA) Assay for Alkaline Phosphatase, Placental (ALPP) gene using HepaRG (AID 2283468)
In short: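 ALPP transcript level, measured by qRT-PCR and normalized to three housekeeping genes (ACTB, GAPDH, POLR2A), after 48 h dosing of differentiated HepaRG in serum-free induction medium. Top concentration 100 uM with half-log dilutions (8 points, 0.5% DMSO, duplicates); bidirectional fitting relative to DMSO.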

[15] = read-out: Bcl-2 (BAD) gene, BAD (gene 572); assay: LTEA_HepaRG_BAD: Life Technologies and Expression Analysis (LTEA) Assay for Bcl-2 (BAD) gene using HepaRG (AID 2283469)
In short: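 Read-out: qRT-PCR of BAD mRNA, normalized to three housekeeping genes. Human HepaRG cultures got 48 h chemical exposure in 0.5% DMSO, duplicate eight-point half-log series topping at 100 uM. Gain or loss of signal fitted versus DMSO vehicle.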

[16] = read-out: adenosine kinase (ADK) gene, ADK (gene 132); assay: LTEA_HepaRG_ADK: Life Technologies and Expression Analysis (LTEA) Assay for adenosine kinase (ADK) gene using HepaRG (AID 2283471)
In short: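 HepaRG (human liver), 48 h chemical exposure, 8-pt half-log series, top 100 uM, 0.5% DMSO vehicle. Readout: ADK mRNA by qRT-PCR vs housekeeping genes; bidirectional curve fit relative to DMSO baseline.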

[17] = read-out: Alpha-fetoprotein (AFP) gene, AFP (gene 174); assay: LTEA_HepaRG_AFP: Life Technologies and Expression Analysis (LTEA) Assay for Alpha-fetoprotein (AFP) gene using HepaRG (AID 2283472)
In short: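 Chemicals were tested on differentiated HepaRG cells for 48 hours at eight concentrations up to 100 uM, with 0.5% DMSO as vehicle. AFP expression was then quantified by qRT-PCR and analyzed for gain or loss relative to DMSO.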

[18] = read-out: BCL2L11 (gene 10018); assay: LTEA_HepaRG_BCL2L11: Life Technologies and Expression Analysis (LTEA) Assay for Bcl-2 (BCL2L11) gene using HepaRG (AID 2283473)
In short: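 BCL2L11 transcript levels are measured by Fluidigm qRT-PCR, normalized to three housekeeping genes. HepaRG cultures were plated 48 h, then treated 48 h with test chemical (top 100 uM, half-log, 0.5% DMSO vehicle); curves were fitted bidirectionally against DMSO.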

[19] = read-out: Bcl-2 (BAX) gene, BAX (gene 581); assay: LTEA_HepaRG_BAX: Life Technologies and Expression Analysis (LTEA) Assay for Bcl-2 (BAX) gene using HepaRG (AID 2283470)
In short: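 Cells were thawed, plated for 48 h, moved to serum-free induction medium and dosed for 48 h (highest concentration 100 uM, half-log steps, 0.5% DMSO). Total RNA was then analysed for BAX expression by qRT-PCR.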

Measured: AC50

Sequence of Broad substrate specificity ATP-binding cassette transporter ABCG2 (Homo sapiens) (Q9UNQ0 whole entry, looked up): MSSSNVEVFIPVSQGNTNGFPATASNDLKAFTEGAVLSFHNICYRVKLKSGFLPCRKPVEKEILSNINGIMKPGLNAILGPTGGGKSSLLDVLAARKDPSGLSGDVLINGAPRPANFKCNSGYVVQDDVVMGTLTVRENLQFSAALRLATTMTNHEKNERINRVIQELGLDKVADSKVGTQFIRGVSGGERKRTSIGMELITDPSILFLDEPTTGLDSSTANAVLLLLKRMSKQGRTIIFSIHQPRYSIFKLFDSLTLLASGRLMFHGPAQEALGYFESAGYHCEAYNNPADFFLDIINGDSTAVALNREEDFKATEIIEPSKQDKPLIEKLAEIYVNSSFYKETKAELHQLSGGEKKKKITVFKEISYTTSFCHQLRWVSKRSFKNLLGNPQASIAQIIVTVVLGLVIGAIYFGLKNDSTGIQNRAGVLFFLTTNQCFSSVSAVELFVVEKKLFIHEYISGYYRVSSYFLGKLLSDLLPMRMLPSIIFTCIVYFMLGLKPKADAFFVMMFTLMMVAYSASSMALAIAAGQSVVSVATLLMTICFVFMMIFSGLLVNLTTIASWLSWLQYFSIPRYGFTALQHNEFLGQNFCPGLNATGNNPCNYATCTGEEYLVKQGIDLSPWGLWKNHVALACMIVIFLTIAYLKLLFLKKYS

CS(=O)(=O)NC(=O)c1cc(Oc2ccc(C(F)(F)F)cc2Cl)ccc1[N+](=O)[O-]
inactive: [2] | [3] | [4] | [5] | [7] | [8] | [11] | [12] | [13] | [14] | [15] | [16] | [17] | [18]
active: [1] 39.3 µM | [6] 0.644 µM | [9] 50 µM | [10] 6.32 µM

ClCCOCCCl
inactive: [1] | [2] | [3] | [4] | [5] | [6] | [7] | [8] | [9] | [10] | [11] | [12] | [13] | [14] | [15] | [16] | [17] | [18]

Clc1ccccc1Cl
inactive: [1] | [2] | [3] | [4] | [5] | [6] | [7] | [8] | [9] | [10] | [11] | [12] | [13] | [14] | [15] | [19] | [16] | [17] | [18]

CC(C)(C)OOC(=O)c1ccccc1
inactive: [2] | [3] | [4] | [5] | [6] | [7] | [8] | [9] | [10] | [11] | [12] | [13] | [14] | [15] | [19] | [16] | [17] | [18]

From PubChem BioAssay (EPA / NIEHS)
